Active and inactive are the calls of the source. Unless noted, how the calls were made is not given here.
Key:
[1] = HepG2 liver cancer cell viability effects, profiling panel, resazurin fluorescence, 24 h, PK04 Diversity Set (AID 1172); conditions: higher = more signal
[2] = basal S. cerevisiae growth modulation, no modifier, primary screen, OD600, strain BY4716, 24 h, basal condition (AID 1173); conditions: OD600, 24 h, higher = more signal, called active from +8 up or from −8 down
[3] = MM1S myeloma cell viability, profiling panel, resazurin fluorescence, basal, 24 h, PK04 Diversity Set (AID 1174); conditions: higher = more signal, called active from +8 up or from −8 down;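 further: MM1S multiple myeloma cell line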
[4] = molecular target: Dihydroorotate dehydrogenase (quinone), mitochondrial (Plasmodium falciparum (isolate 3D7)) (UniProt Q08210); test: PfDHODH enzyme inhibitors, primary screen, biochemical, C-terminal His tag, absorbance 600 nm (AID 1175); conditions: DCIP absorbance 600 nm, higher = more signal, called active from +8 up or from −8 down;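 further: recombinant parasite enzyme with a five histidine tag at its C terminus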
[5] = P. aeruginosa biofilm formation inhibitors, primary screen, strain PAO1, LB-PBS medium, absorbance 600 nm (AID 1176); conditions: P. aeruginosa PAO1 growth/biofilm, A600, 12 h; higher = more signal
[6] = S. cerevisiae RM11-1a growth modifiers, primary screen, strain RM11-1a, OD600, basal, 24 h (AID 1177); conditions: OD600, 24 h, higher = more signal, called active from +8 up or from −8 down;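 further: cultures grown under basal conditions with no added stressor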
[7] = E. coli acrAB mutant growth effects, primary screen, E. coli filamentation inducers, strain DRC39, OD650, 24 h (AID 1178); conditions: higher = more signal, called active from +8 up or from −8 down;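 further: growth measured as culture turbidity by optical density at 650 nm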
[8] = E. coli acrAB mutant growth effects, primary screen, E. coli filamentation inducers, strain DRC39, OD650, 48 h (AID 1179);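 further: screen aims at cell division blockers that make cells filament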; conditions: E. coli DRC39 delta-acrAB growth, higher = more signal, called active from +8 up or from −8 down
[9] = RPMI8226 myeloma cell viability, profiling panel, resazurin fluorescence, basal, 24 h, PK04 Diversity Set (AID 1180); conditions: higher = more signal;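 further: RPMI8826 multiple myeloma cell line at 5000 cells per well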
[10] = molecular target: E3 ubiquitin-protein ligase XIAP (Homo sapiens) (UniProt P98170); test: XIAP binders, primary screen, biophysical, small-molecule microarray, fluorescence 635 nm (AID 1181); conditions: small-molecule microarray binding, higher = more signal;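 further: score merges 667 nm emission and signal to noise over triplicate slides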
[11] = test system: XIP peptide (Xip251-270) binding; test: small-molecule binders of XIP peptide, primary screen, biochemical, small-molecule microarray, fluorescence 635/667 nm, 0.1 µg/mL protein (AID 1182); conditions: fluorescent protein binding, 635 nm, higher = more signal, called active from +8 up or from −8 down
[12] = test system: XIP peptide (Xip251-270); test: small-molecule binders of XIP peptide, primary screen, biochemical, small-molecule microarray, fluorescence 635/667 nm, 0.5 µg/mL protein (AID 1183); conditions: small-molecule microarray binding, fluorescence 635 nm; higher = more signal
[13] = Plasmodium falciparum growth inhibition, primary screen, strain 3D7, DAPI fluorescence, 100 nL (AID 1184);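 further: parasites grown inside human red blood cells in medium with human serum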; conditions: P. falciparum 3D7 growth, 3 d, higher = more signal
[14] = molecular target: Homeobox protein Hox-A13 (Mus musculus) (UniProt Q62424); test: inhibitors of HoxA13-DNA binding, primary screen, biochemical, fluorescence polarization, labeled oligonucleotide (AID 1185); conditions: 15 min, higher = more signal, called active from +8 up or from −8 down
[15] = inhibitors of hydroxyurea-induced Chk1 phosphorylation, primary screen, imaging, HeLa, phospho-Chk1 antibody, percent positive cells (AID 1186); conditions: hydroxyurea-induced phospho-Chk1 immunofluorescence imaging, higher = more signal
[16] = inhibitors of hydroxyurea-induced Chk1 phosphorylation, primary screen, imaging, HeLa, phospho-Chk1 nuclear intensity (AID 1187); conditions: hydroxyurea-induced phospho-Chk1 immunofluorescence imaging, higher = more signal

Sequence of Homeobox protein Hox-A13 (Mus musculus) (Q62424 whole entry, looked up): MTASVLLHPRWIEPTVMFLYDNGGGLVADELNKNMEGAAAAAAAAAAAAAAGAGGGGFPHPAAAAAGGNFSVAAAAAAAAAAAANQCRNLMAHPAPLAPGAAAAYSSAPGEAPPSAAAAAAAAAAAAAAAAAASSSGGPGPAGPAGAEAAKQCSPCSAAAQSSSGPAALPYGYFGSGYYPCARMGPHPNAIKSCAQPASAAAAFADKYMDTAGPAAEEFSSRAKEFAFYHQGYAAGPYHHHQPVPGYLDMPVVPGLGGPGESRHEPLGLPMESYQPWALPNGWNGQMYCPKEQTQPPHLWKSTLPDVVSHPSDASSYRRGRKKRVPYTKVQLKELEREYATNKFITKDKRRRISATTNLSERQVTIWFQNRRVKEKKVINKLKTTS
Sequence of Dihydroorotate dehydrogenase (quinone), mitochondrial (Plasmodium falciparum (isolate 3D7)) (Q08210 whole entry, looked up): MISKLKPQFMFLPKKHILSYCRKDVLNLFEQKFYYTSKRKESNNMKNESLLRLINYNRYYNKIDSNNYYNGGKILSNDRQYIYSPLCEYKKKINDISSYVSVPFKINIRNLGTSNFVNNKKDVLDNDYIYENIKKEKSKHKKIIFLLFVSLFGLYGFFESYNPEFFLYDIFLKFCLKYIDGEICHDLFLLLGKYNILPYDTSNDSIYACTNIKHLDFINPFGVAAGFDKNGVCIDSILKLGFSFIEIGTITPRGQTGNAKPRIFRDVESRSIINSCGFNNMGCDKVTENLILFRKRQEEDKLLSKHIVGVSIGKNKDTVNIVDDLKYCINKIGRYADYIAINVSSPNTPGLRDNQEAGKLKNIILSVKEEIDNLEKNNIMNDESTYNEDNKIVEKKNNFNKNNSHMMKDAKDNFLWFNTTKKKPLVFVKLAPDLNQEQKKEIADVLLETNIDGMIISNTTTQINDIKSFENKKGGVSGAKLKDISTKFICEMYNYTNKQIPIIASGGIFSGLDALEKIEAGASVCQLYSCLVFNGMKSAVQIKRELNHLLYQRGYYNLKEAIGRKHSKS
Sequence of E3 ubiquitin-protein ligase XIAP (Homo sapiens) (P98170 whole entry, looked up): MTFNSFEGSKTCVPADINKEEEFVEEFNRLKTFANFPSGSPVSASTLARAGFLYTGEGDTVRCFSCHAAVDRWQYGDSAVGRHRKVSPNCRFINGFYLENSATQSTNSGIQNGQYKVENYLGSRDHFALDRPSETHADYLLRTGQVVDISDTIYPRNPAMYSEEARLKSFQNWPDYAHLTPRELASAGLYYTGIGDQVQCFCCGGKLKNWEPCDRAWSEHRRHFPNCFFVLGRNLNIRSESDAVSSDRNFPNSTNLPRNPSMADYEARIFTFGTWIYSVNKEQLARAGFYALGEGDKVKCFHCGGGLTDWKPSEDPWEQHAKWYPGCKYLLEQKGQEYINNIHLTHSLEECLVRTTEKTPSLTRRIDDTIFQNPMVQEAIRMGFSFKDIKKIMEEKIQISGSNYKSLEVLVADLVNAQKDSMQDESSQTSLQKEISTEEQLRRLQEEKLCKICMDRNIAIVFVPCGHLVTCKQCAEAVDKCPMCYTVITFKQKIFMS

SMILES | z-score [1] | z-score [2] | z-score [3] | composite z-score [4] | z-score [5] | z-score [6] | z-score [7] | z-score [8] | z-score [9] | composite z-score [10] | composite z-score [11] | composite z-score [12] | z-score [13] | z-score [14] | z-score [15] | z-score [16]
O=C1OCCC=C[C@H]2OC34C=CCN(c5ccc6ccccc6c5)C(=O)[C@H]3N(CCO)C(=O)[C@@H]4C12 (some centres undefined) | 0.523 | -0.783 (inactive) | -1.23 (inactive) | -3.6 (inactive) | 0.345 (inactive) | 0.0789 (inactive) | -1.26 (inactive) | -1.42 (inactive) | -0.796 | -0.248 | 0.263 (inactive) | 0.569 | -0.022 | -5.62 (inactive) | 0.8 (inactive) | 0.163 (inactive)
COC(=O)C(CC#Cc1ccc2c(c1)[C@]1(C(=O)N2)[C@H](c2ccccc2OCCO)N2[C@H](c3ccccc3)[C@H](c3ccccc3)OC(=O)[C@H]2[C@@H]1C(=O)N1CCc2cc(OC)c(OC)cc2C1)C(=O)OC | 0.0231 | 1.07 (inactive) | -1.07 (inactive) | -0.653 (inactive) | 2.83 (inactive) | 1.79 (inactive) | 0.021 (inactive) | 0.761 (inactive) | -0.918 | 0.132 | -0.19 (inactive) | 0.621 | -2.19 | 3.17 (inactive) | -0.0586 (inactive) | -0.139 (inactive)
CC(C)NC(=O)[C@@H]1c2ccccc2C(=O)N(Cc2ccccc2C(F)(F)F)[C@H]1c1ccc(CO)cc1 | 0.994 | -0.249 (inactive) | 0.711 (inactive) | 0.0482 (inactive) | 0.441 (inactive) | -0.227 (inactive) | 0.296 (inactive) | 0.0644 (inactive) | 0.616 | -0.135 | 0.483 (inactive) | 0.78 | -0.276 | -3.17 (inactive) | 0.41 (inactive) | 0.405 (inactive)
COCCn1c(C(=O)N(C)C)cc2c1C[C@H]1CN(C(=O)c3ccccc3)[C@@](Cc3ccc(OC)cc3)(C(=O)OC)[C@@H]21 | -0.17 | 1.63 (inactive) | -1.43 (inactive) | -0.271 (inactive) | 0.784 (inactive) | 1.03 (inactive) | -0.134 (inactive) | -0.289 (inactive) | -1.81 | 0.131 | 0.116 (inactive) | 0.435 | -1.45 | -3.91 (inactive) | 0.688 (inactive) | 0.542 (inactive)
COc1ccc(NN2C(C(O)c3ccc(I)cc3)C=CC3C(=O)N(C4CCCCC4)C(=O)C32)cc1 (centres undefined) | 1.59 | 0.0997 (inactive) | 0.28 (inactive) | 0.526 (inactive) | 0.726 (inactive) | 0.475 (inactive) | -0.558 (inactive) | 0.725 (inactive) | -0.313 | 0.144 | 1.63 (inactive) | 0.618 | -0.684 | -3.31 (inactive) | 0.0831 (inactive) | -0.481 (inactive)
COC(=O)[C@@]1(Cc2ccc(F)cc2)[C@H]2c3cc(C(=O)N4CCCC4)n(Cc4ccccn4)c3C[C@H]2CN1C(=O)c1ccccc1 | -1.52 | 1.32 (inactive) | -2.15 (inactive) | 0.29 (inactive) | 1.03 (inactive) | 0.938 (inactive) | -0.81 (inactive) | -0.962 (inactive) | -2.45 | 0.0945 | 0.224 (inactive) | 0.769 | -1.68 | -4.98 (inactive) | 0.0348 (inactive) | -0.0643 (inactive)
C=CCNC(=O)[C@@H]1[C@H]2C(=O)O[C@H](c3ccccc3)[C@H](c3ccccc3)N2[C@H](c2ccc(OCCO)cc2)[C@@]12C(=O)Nc1ccc(C#CC3(O)CCCCCC3)cc12 | -1.01 | 0.933 (inactive) | -2.37 (inactive) | 0.315 (inactive) | 2.09 (inactive) | 1.16 (inactive) | -0.347 (inactive) | -0.797 (inactive) | -2 | -0.0095 | 1.02 (inactive) | 0.774 | -1.73 | -1.92 (inactive) | -0.0427 (inactive) | -0.271 (inactive)
CC1CC/C=C\[C@H]2OC34C=CCN(Cc5ccccc5)C(=O)[C@H]3N(CCCCCCO)C(=O)[C@@H]4C2C(=O)O1 (some centres undefined) | 0.279 | -0.885 (inactive) | 0.507 (inactive) | 0.285 (inactive) | -1.06 (inactive) | -0.38 (inactive) | 0.608 (inactive) | 1.01 (inactive) | 1.15 | -0.0741 | 1.32 (inactive) | -0.367 | -0.147 | -5.85 (inactive) | 0.0339 (inactive) | 0.0311 (inactive)
CCCCCCc1nc(Cc2cc(OC)c(OC)c(OC)c2)cc2c1[Si](C(C)C)(C(C)C)O[C@H]2c1ccccc1 | 0.915 | 1.12 (inactive) | -0.111 (inactive) | 0.364 (inactive) | 0.374 (inactive) | 0.202 (inactive) | -0.373 (inactive) | -0.585 (inactive) | -0.83 | -0.491 | -0.0565 (inactive) | 0.103 | -2.34 | -3.15 (inactive) | 0.252 (inactive) | -0.409 (inactive)
CC(C)(C)OC(=O)CC[C@]1(C(=O)NCC(O)CO)N=C(c2ccc(OCCCO)cc2)O[C@H]1c1ccccc1N=[N+]=[N-] (some centres undefined) | -0.108 | -0.66 (inactive) | -1.58 (inactive) | -0.955 (inactive) | 0.948 (inactive) | -0.134 (inactive) | -0.0029 (inactive) | 0.0611 (inactive) | -0.288 | -0.0018 | 3.52 (inactive) | 0.811 | -1.45 | -4.51 (inactive) | 0.0505 (inactive) | 0.259 (inactive)
O=C(N1CCOCC1)[C@@]1(Cc2ccccc2)COC(c2ccc(OCCCO)cc2)=N1 | -0.395 | -3.37 (inactive) | 0.13 (inactive) | -0.641 (inactive) | 0.565 (inactive) | -0.428 (inactive) | 1.26 (inactive) | 0.284 (inactive) | 1.15 | 0.081 | 0.509 (inactive) | 0.52 | -1.99 | -5.19 (inactive) | -0.42 (inactive) | -0.504 (inactive)
Cc1ccc(F)cc1S(=O)(=O)N[C@H]1CCN(Cc2ccc(OC(C)C)cc2)C1 | -0.757 | -9.28 (active) | -1.1 (inactive) | -0.0588 (inactive) | -0.107 (inactive) | 0.297 (inactive) | -1.42 (inactive) | -2.48 (inactive) | -1.19 | -0.0773 | 0.479 (inactive) | 0.338 | 0.646 | -5.72 (inactive) | -0.0604 (inactive) | 0.581 (inactive)
CN(C)CCCC[C@@H]1NC(=O)[C@@H]2C[C@H](C(=O)NCCCCCCNC(=O)CS)[C@H](c3ccc(O)cc3)N2C1=O | 0.155 | -0.17 (inactive) | -0.353 (inactive) | -0.173 (inactive) | 0.767 (inactive) | -0.264 (inactive) | -0.19 (inactive) | -0.551 (inactive) | 0.0875 | 0.0013 | 0.237 (inactive) | 0.859 | -0.0596 | -1.31 (inactive) | -0.282 (inactive) | -0.405 (inactive)
CO[C@H]1O[C@H](CO)[C@@H](OC(=O)Nc2ccccc2)[C@H](OC(=O)Nc2ccccc2)[C@H]1OC(=O)Nc1ccccc1 | -1.08 | 0.0367 (inactive) | -2.78 (inactive) | 1.02 (inactive) | -0.317 (inactive) | 1.84 (inactive) | 1.48 (inactive) | 0.536 (inactive) | -1.95 | -0.0125 | 0.142 (inactive) | 0.69 | -2.51 | -6.21 (inactive) | -0.0874 (inactive) | 0.511 (inactive)

— PubChem BioAssay
